Data taken from PubChem BioAssay AID1159580 (chemical genetic matrix, 2015).
Where “and” joins values, the source holds several entries; their conditions need not be identical. Equal entries are not always repeated. The whole screen tested about 5,500 compounds, of which about 2,000 (36%) were called active. About 18% were inconclusive and are not listed. Cut-off read from the data, not from the text of the source: active = normalized growth mostly below about 0.91 (no sharp cut-off); inconclusive = no clear call, values can overlap the other calls; inactive = mostly above about 0.92. Some of the results follow.

Test: chemical genetic growth profiling, strain panel (AID 1159580);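 note: tested at 20 µM; growth read once vehicle control cultures reached saturation at 30 °C; 1 = growth at the plate median or of vehicle wells; lower values mean less growth of the strain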
Details: S. cerevisiae deletion strains, growth OD

Measured: normalized growth

N#Cc1c(Cl)cccc1Cl
inactive: locus YAL013W, strain DEP1, active compounds read low 1.01 | locus YAL021C, strain ccr4, active compounds read low 1.01 | locus YAL026C, strain drs2, active compounds read low 0.988 | locus YAL030W, strain snc1, active compounds read low 0.979 | locus YBL061C, strain skt5, active compounds read low 0.979 | locus YBR009C, strain hhf1, active compounds read low 0.959 | locus YBR021W, strain FUR4, active compounds read low 1.02 | locus YBR023C, strain chs3, active compounds read low 0.981 | locus YBR171W, strain sec66, active compounds read low 0.982 | locus YBR229C, strain ROT2, active compounds read low 1.01 | locus YBR231C, strain swc5, active compounds read low 0.98 | locus YBR279W, strain paf1, active compounds read low 0.983 | locus YCL011C, strain gbp2, active compounds read low 0.954 | locus YCL016C, strain dcc1, active compounds read low 0.983 | locus YCL029C, strain bik1, active compounds read low 1.01 | locus YCL069W, strain vba3, active compounds read low 0.98 | locus YCR088W, strain abp1, active compounds read low 0.985 | locus YDL005C, strain med2, active compounds read low 0.977 | locus YDL035C, strain GPR1, active compounds read low 1.01 | locus YDL040C, strain nat1, active compounds read low 0.991 | locus YDL074C, strain BRE1, active compounds read low 1.03 | locus YDL101C, strain DUN1, active compounds read low 1.01 | locus YDL134C, strain PPH21, active compounds read low 1 | locus YDL185W, strain tfp1, active compounds read low 1.01 | locus YDL192W, strain arf1, active compounds read low 1.01 | locus YDR001C, strain nth1, active compounds read low 0.977 | locus YDR069C, strain doa4, active compounds read low 0.983 | locus YDR101C, strain arx1, active compounds read low 1.01 | locus YDR137W, strain rgp1, active compounds read low 1.01 | locus YDR150W, strain NUM1, active compounds read low 1.01 | locus YDR159W, strain sac3, active compounds read low 0.995 | locus YDR162C, strain NBP2, active compounds read low 1.01 | locus YDR195W, strain ref2 0.991 | locus YDR297W, strain sur2, active compounds read low 0.972 | locus YDR318W, strain mcm21, active compounds read low 1.01 | locus YDR334W, strain swr1, active compounds read low 0.952 | locus YDR335W, strain msn5, active compounds read low 0.977 | locus YDR388W, active compounds read low 1.01 | locus YDR392W, strain spt3, active compounds read low 1 | locus YDR502C, strain sam2, active compounds read low 1.01 | locus YEL003W, strain gim4, active compounds read low 0.969 | locus YEL037C, strain rad23, active compounds read low 0.981 | locus YEL061C, strain CIN8 (second series), active compounds read low 0.98 | locus YEL061C, strain CIN8, active compounds read low 1.01 | locus YER015W, strain faa2, active compounds read low 0.98 | locus YER016W, strain bim1, active compounds read low 0.979 | locus YER110C, active compounds read low 1 | locus YER111C, strain swi4, active compounds read low 0.965 | locus YER155C, strain BEM2 (second series), active compounds read low 0.975 | locus YER155C, strain BEM2, active compounds read low 1.01 | locus YER167W, strain BCK2, active compounds read low 1.01 | locus YFR010W, strain ubp6, active compounds read low 0.98 | locus YGL078C, strain dbp3, active compounds read low 1.01 | locus YGL086W, strain mad1, active compounds read low 1.01 | locus YGL167C, strain pmr1, active compounds read low 0.978 | locus YGL173C, strain kem1, active compounds read low 0.99 | locus YGL227W, strain vid30, active compounds read low 0.974 | locus YGL240W, strain doc1, active compounds read low 0.965 | locus YGL248W, strain PDE1, active compounds read low 1 | locus YGL253W, strain hxk2, active compounds read low 0.987 | locus YGR078C, strain PAC10, active compounds read low 1.01 | locus YGR135W, strain pre9, active compounds read low 1.01 | locus YGR229C, strain SMI1, active compounds read low 1.02 | locus YGR252W, strain gcn5, active compounds read low 1.09 | locus YHR013C, strain ard1, active compounds read low 1.02 | locus YHR027C, strain rpn1, active compounds read low 0.977 | locus YHR030C, strain SLT2, active compounds read low 1.02 and 0.941 | locus YHR079C, strain IRE1 (second series), active compounds read low 1.01 | locus YHR079C, strain IRE1, active compounds read low 0.965 | locus YHR094C, strain hxt1, active compounds read low 1.01 | locus YHR129C, strain ARP1, active compounds read low 1.01 | locus YHR142W, strain chs7, active compounds read low 0.976 | locus YHR200W, strain rpn10, active compounds read low 1.01 | locus YIL066C, strain RNR3, active compounds read low 1.04 | locus YIL073C, strain SPO22, active compounds read low 1.03 | locus YIL125W, strain kgd1, active compounds read low 1.01 | locus YIR030C, strain dcg1, active compounds read low 1.02 | locus YJL092W, strain hpr5, active compounds read low 0.976 | locus YJL095W, strain BCK1 (second series), active compounds read low 0.997 | locus YJL095W, strain BCK1, active compounds read low 0.999 and 0.941 | locus YJL115W, strain asf1, active compounds read low 0.959 | locus YJL129C, strain trk1, active compounds read low 0.976 | locus YJL134W, strain LCB3, active compounds read low 1.01 | locus YJL154C, strain vps35, active compounds read low 0.978 | locus YJL164C, strain tpk1, active compounds read low 0.996 | locus YJL166W, strain qcr8, active compounds read low 0.978 | locus YJL168C, strain set2, active compounds read low 1.01 | locus YJL187C, strain SWE1 (second series), active compounds read low 1.01 | locus YJL187C, strain SWE1, active compounds read low 0.988 | locus YJR043C, strain POL32, active compounds read low 1.02 | locus YJR066W, strain TOR1, active compounds read low 0.936
